FBPA Giardia inh: Giardia lamblia aldolase inhibition; 290,000 compounds, 0.71% hits; Potency, µM (doses to about 59.6 µM), without a hit: top-dose activity, negative = inhibition, most hits filed as inhibitors; purified Giardia FBPA; A8B2U2; AID 2451; further: potency means the concentration at half of the fitted maximal effect; on the % scale 0 is the no-effect control and ±100 the full control effect; nearly all actives have a fitted effect of over 55% in size
Target sequence (A8B2U2 whole entry, looked up): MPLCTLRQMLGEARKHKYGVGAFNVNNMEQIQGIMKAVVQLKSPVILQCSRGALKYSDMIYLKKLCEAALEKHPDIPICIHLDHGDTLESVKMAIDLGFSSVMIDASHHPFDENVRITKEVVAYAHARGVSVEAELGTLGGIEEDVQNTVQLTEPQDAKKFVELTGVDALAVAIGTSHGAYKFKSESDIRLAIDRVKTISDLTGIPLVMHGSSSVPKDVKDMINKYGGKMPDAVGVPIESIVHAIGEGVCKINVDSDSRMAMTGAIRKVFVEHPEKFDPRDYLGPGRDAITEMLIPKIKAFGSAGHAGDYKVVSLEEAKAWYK
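40 nM FBPA preincubated 10 min at RT with compound (up to 57.5 uM final), then substrate plus GAPDH/TPI/NAD/arsenate coupling and diaphorase/resazurin added. Fluorescence read after 20 min at RT, 525/598 nm.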
HCMV antiviral: human cytomegalovirus inhibition; HFF cells, HCMV-luciferase reporter, 72 h; active compounds read low; activity change, negative = inhibition, % at 57.5 µM; 410,000 compounds, 4.5% hits; in the data active means activity change below about -60%; inconclusive means no clear call, values can overlap the other calls; inactive means above about -39%; further: on the % scale 0 is the no-effect control and ±100 the full control effect
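Human foreskin fibroblasts infected with luciferase-reporter HCMV at MOI 1 PFU/cell, compounds at two doses. Luciferase measured 72 h post infection; normalized to buffer-only basal and Salinomycin (10uM) controls.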
VACV Venus inh: vaccinia inhibition (Venus reporter). Vaccinia virus Venus reporter expression, fluorescence. Potency, µM (top dose mostly 36.5 µM), for the others: at the top dose activity change, negative = inhibition, most hits filed as inhibitors. 330,000 compounds, 0.46% hits. AID 720580; calls by dose curve; tested in A549 cells; further: potency means the concentration at half of the fitted maximal effect; on the % scale 0 is the no-effect control and ±100 the full control effect; nearly all actives have a fitted effect of over 30% in size
HCV inh: blocks hepatitis C virus; Huh7.5.1 HCVcc-Cre infection, luciferase reporter, 44 h; Potency, µM (top dose mostly 41.8 µM), for the others: at the top dose activity change, negative = inhibition, usual class: inhibitors; 340,000 compounds, 3.4% hits; AID 651820; further: potency means the concentration at half of the fitted maximal effect; on the % scale 0 is the no-effect control and ±100 the full control effect
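Whole-lifecycle infectious HCVcc-Cre system; cells 1,000/well, compound then virus (~0.5 moi) added 4 h after plating, 44 h culture. Luciferase read 15 sec following 15 min substrate incubation, room temp.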
FMDV inh: blocks foot and mouth disease virus; Potency, µM (top dose mostly 57.9 µM), for inactives: at the highest dose activity change, negative = inhibition, usual class: inhibitors; 410,000 compounds, 1.2% hits; FMDV antiviral cell-based qHTS; calls by dose curve; tested in HEK293T cells; further: read-out not given here; potency means the concentration at half of the fitted maximal effect; on the % scale 0 is the no-effect control and ±100 the full control effect; nearly all actives have a fitted effect of over 45% in size
Vaccinia mCherry: inhibitors of vaccinia virus infection (mCherry reporter signal) | Vaccinia virus mCherry reporter infection, fluorescence | Potency, µM (series often up to 36.5 µM), without a hit: at the highest dose activity change, negative = inhibition, actives largely listed as inhibitors | 310,000 compounds, 0.63% hits; calls by dose curve; tested in A549 cells; further: potency means the concentration at half of the fitted maximal effect; on the % scale 0 is the no-effect control and ±100 the full control effect; nearly all actives have a fitted effect of over 35% in size
HCV inh confirm: HCV inhibition, cherry-pick confirmation; 640 compounds, 78% hits; HCVcc-Cre infectious virus cell assay, luciferase, inhibition; Potency, µM (doses to about 41.8 µM), for inactives: top-dose activity, negative = inhibition, actives largely listed as inhibitors; shares compounds with HCV inh; AID 720575; further: potency means the concentration at half of the fitted maximal effect; nearly all actives have a fitted effect of over 80% in size
HCV cytotox: counter-screen for HCV inhibitors: host cell cytotoxicity. shares compounds with HCV inh. HCV host cell line cytotoxicity counterscreen. Potency, µM (top dose mostly 41.8 µM), inactives show at the highest dose activity change, negative = cytotoxicity, actives largely listed as inhibitors. 640 compounds, 22% hits. AID 720576;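 further: potency means the concentration at half of the fitted maximal effect; 44 h compound exposure; on the % scale 0 is the no-effect control and ±100 the full control effect; nearly all actives have a fitted effect of over 55% in size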
* hit, by the source's call; [ ] = another dose, or the depositor's remark. Shown are actives, neighbours in structure and some others; about 7.5% of the full set was active somewhere. Unless noted, the call rests on the fitted dose curve; in most records, active means well fitted curve in the direction sought with a large enough effect; inconclusive means small, poorly fitted or top-dose-only effect, or another doubt; inactive means no such curve, though single readings can be large; an effect the other way counts as inactive or inconclusive.

Results for Fc1ccccc1Nc1nc(-c2ccncc2)nc2ccccc12 ?
FBPA Giardia inh: -13%; HCMV antiviral: 35; VACV Venus inh: -23%; HCV inh: 2.2µM*; FMDV inh: inconclusive; Vaccinia mCherry: -7%; HCV inh confirm: 8.9µM*; HCV cytotox: 30%

Results for Cc1onc(-c2ccccc2Cl)c1C(=O)Nc1ccccc1C(=O)NC(C)C ?
FBPA Giardia inh: -4%; HCMV antiviral: inconclusive; VACV Venus inh: -22%; HCV inh: 4.5µM*; Vaccinia mCherry: -15%; HCV inh confirm: 22µM*; HCV cytotox: inconclusive

What do the screens show for `CCOc1ccc(NC(=O)CC2C(=O)N(c3cccc(C)c3)C(=O)N2Cc2cccnc2)cc1` (centres undefined)?
HCMV antiviral: -24; VACV Venus inh: -9%; FMDV inh: -7%; Vaccinia mCherry: -12%

What do the screens show for `COc1ccc(-n2ccc(-c3sc(NCc4cc(OC)c5c(c4)OCO5)nc3C)n2)cc1`?
VACV Venus inh: -10%; FMDV inh: -24%; Vaccinia mCherry: -16%

How did COc1ccc(CC2C(=O)Nc3ccc(Br)cc32)cc1OC (centres undefined) do in these assays?
HCMV antiviral: -20; VACV Venus inh: -14%; FMDV inh: -27%; Vaccinia mCherry: -6%

Results for O=S(=O)(c1ccccc1)c1cnn2c(C(F)(F)F)cc(-c3ccc(F)cc3)nc12 ?
FBPA Giardia inh: 1%; HCMV antiviral: 4; HCV inh: -15%; FMDV inh: 11%

How did Cc1[nH]n(-c2nc(-c3ccc(Cl)cc3)cs2)c(=O)c1N=Nc1ccc(O)cc1 do in these assays?
FBPA Giardia inh: -2%; HCMV antiviral: -34; VACV Venus inh: -15%; HCV inh: 1.8µM*; FMDV inh: 7.9µM*; Vaccinia mCherry: -15%; HCV inh confirm: 14µM*; HCV cytotox: -99%

What do the screens show for `Cc1cc(NCc2ccccn2)n2nc(C)c(-c3ccc(Cl)cc3)c2n1`?
FBPA Giardia inh: -11%; HCMV antiviral: -99*; VACV Venus inh: inconclusive; HCV inh: 4.5µM*; FMDV inh: -27%; Vaccinia mCherry: inconclusive; HCV inh confirm: 11µM*; HCV cytotox: -28%

What do the screens show for `O=C(CSc1nc2ccccc2s1)N1CCCCC1`?
FBPA Giardia inh: -3%; HCMV antiviral: 112; VACV Venus inh: -13%; HCV inh: -4%; Vaccinia mCherry: -19%

What do the screens show for `C[C@@H](O)C#C[Si](C)(C)c1ccccc1`?
FBPA Giardia inh: 3%

What do the screens show for `COc1ccc(C2CC(O)(c3ccccc3)Oc3cc(OC)c(OC)c(OC)c32)cc1` (centres undefined)?
FBPA Giardia inh: inconclusive; HCMV antiviral: 42; VACV Venus inh: -26%; HCV inh: -26%; FMDV inh: 6%; Vaccinia mCherry: -22%

How did O=C(CSc1nc(C2CC2)nc2ccccc12)N1CCCCC1 do in these assays?
FBPA Giardia inh: 4%; HCMV antiviral: -11; VACV Venus inh: -14%; HCV inh: -21%; FMDV inh: -15%; Vaccinia mCherry: -29%

What do the screens show for `COc1ccc(CNC(=O)c2ccc3c(=O)n4c(nc3c2)CCCCC4)cc1OC`?
HCMV antiviral: -74*; VACV Venus inh: -22%; HCV inh: inconclusive; FMDV inh: inconclusive; Vaccinia mCherry: -15%; HCV inh confirm: 7.9µM*; HCV cytotox: inconclusive

What do the screens show for `CCOc1ccccc1OCC(=O)OCC(=O)c1c(N)n(CC(C)C)c(=O)n(C)c1=O`?
HCMV antiviral: -4; HCV inh: inconclusive; FMDV inh: inconclusive; HCV inh confirm: inconclusive; HCV cytotox: -90%

Results for COc1ccc(Cl)cc1NC(=O)CSc1nc2ccccc2nc1N1CCCCC1 ?
HCMV antiviral: 29; VACV Venus inh: -6%; FMDV inh: -18%; Vaccinia mCherry: -6%

Results for CCCN(C/C=C/I)C1CCc2cccc(O)c2C1 (centres undefined) ?
VACV Venus inh: -4%; FMDV inh: -14%; Vaccinia mCherry: inactive

Results for COc1ccc(-c2cc(C(=O)N3CCc4c(cnc(C)c4CNC(=O)c4ccsc4)C3)[nH]n2)cc1 ?
VACV Venus inh: 12%; FMDV inh: -13%; Vaccinia mCherry: -5%

Results for Cc1ccc(NCC(=O)N/N=C\c2ccc([N+](=O)[O-])o2)cc1 ?
FBPA Giardia inh: -7%; HCMV antiviral: -82*; VACV Venus inh: inconclusive; HCV inh: 3.2µM*; Vaccinia mCherry: 11µM*; HCV inh confirm: 14µM*; HCV cytotox: inconclusive

What do the screens show for `CC(C)(C)OC(=O)N1CCC(Cc2cc(-c3ccc(Cl)cc3)no2)(C(=O)O)CC1`?
FBPA Giardia inh: inconclusive; HCMV antiviral: -7; VACV Venus inh: -12%; HCV inh: 13%; FMDV inh: -9%; Vaccinia mCherry: inactive

How did COc1nc(Nc2nc3ccccc3c(=O)[nH]2)nc2ccc(C)cc12 do in these assays?
FBPA Giardia inh: -1%; HCMV antiviral: -100*; VACV Venus inh: 2µM*; HCV inh: 3.2µM*; FMDV inh: 45%; Vaccinia mCherry: 2µM*; HCV inh confirm: 7µM*; HCV cytotox: inconclusive

How did Cc1ccc(CN2CCN(Cc3cn[nH]c3C3CCCCC3)CC2CCO)cc1 (centres undefined) do in these assays?
FBPA Giardia inh: 6%; HCMV antiviral: -25; HCV inh: 2%; FMDV inh: -18%

What do the screens show for `Cc1ccc(S(=O)(=O)N(CC(=O)Nc2cccc([N+](=O)[O-])c2)C2CCCCC2)cc1`?
FBPA Giardia inh: -1%; HCMV antiviral: inconclusive; VACV Venus inh: -28%; HCV inh: -16%; FMDV inh: -7%

How did COc1ccc(NC(=O)/C(Cl)=C(/Cl)S(=O)Cc2ccccc2)cn1 (centres undefined) do in these assays?
FBPA Giardia inh: -1%; HCMV antiviral: -100*; VACV Venus inh: 8.9µM*; HCV inh: 0.79µM*; FMDV inh: 6.3µM*; Vaccinia mCherry: 7.1µM*; HCV inh confirm: 6.3µM*; HCV cytotox: 6.3µM*
